This note sets out measurements from PubChem BioAssay (NCI).

This is part of a sample that, as a whole, favours compounds with a hit. Of some 83,000 tested, about 20% had one in any assay.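 A percent growth of 40 corresponds to 60% growth inhibition; 0 means no net growth; -100 means all cells died. Active threshold: below 10.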 Calls of active or inactive are those of the source.

This assay concerns HL-60(TB) leukemia. As to the kind of experiment: NCI-60 one-dose screen, 48 h (100 = growth as untreated, 0 = no growth, -100 = all killed). The following applies: 10 µM unless noted.
For `CN1CCN(C(=O)[C@@]2(C)CC[C@]3(C)CC[C@]4(C)C(=CC[C@@H]5[C@@]6(C)CCC(=O)NC(C)(C)[C@@H]6CC[C@]54C)[C@@H]3C2)CC1`, the growth is -35.8% (active).

Take `O=C(CCCCC(=O)Oc1c(Cl)cc(Cl)cc1[N+](=O)[O-])Oc1c(Cl)cc(Cl)cc1[N+](=O)[O-]`: the growth is 81.9% (inactive).

Consider `Nc1c(Br)cc2c(c1Br)Cc1cc([N+](=O)[O-])ccc1-2`, for which the growth was 69.6% (inactive).

Take `Cc1cc(C(C#N)c2ccc(Cl)cc2)c(Cl)cc1NC(=O)c1cc(I)cc(I)c1O` (centres undefined): the growth is 17.4% (inactive).

In the case of `CCCCNC1=C(OCC)C(=O)c2ccccc2C1=O`, the growth is 101% (inactive).

As to `CC(=O)c1cccc(Nc2ncnc3ccc(NC(=O)c4ccco4)cc23)c1`, the growth is 122% (inactive).

Consider `O=C(CCCCC[P+](c1ccccc1)(c1ccccc1)c1ccccc1)NC(COC(=O)C(Cl)Cl)(COC(=O)C(Cl)Cl)COC(=O)C(Cl)Cl`, for which the growth is 95.5% (inactive).

With `Cc1nc(C)c(C(=O)O)cc1C(=O)O`, the growth is 106% (inactive).

In the case of `ClC(Cl)c1nc(-c2ccccc2)nc2cc(-c3ccccc3)nn12`, the growth is 94.9% (inactive).

Consider `C[C@H]1[C@H](C)CC[C@]2(C(=O)NCCNCCN)CC[C@]3(C)C(=CC[C@@H]4[C@@]5(C)CCC(=O)C(C)(C)[C@@H]5CC[C@]43C)[C@H]12`, for which the growth is -58.5% (active).

For `COc1ccc(/C(=C\c2cc(OC)c(OC)c(OC)c2)C(=O)N2CCN(c3ccccc3)CC2)cc1O`, the growth is 106% (inactive).

As to `Clc1nccc2c(-c3csc(-c4c[nH]c5ccc(Br)cc45)n3)c[nH]c12`, the growth is 9.77% (active).

With `O=CNc1cc(Cl)cc(Cl)c1`, the growth was 93.2% (inactive).

For `COc1cc(Nc2c3ccc(Cl)cc3nc3ccc(OC)cc23)c2ncccc2c1`, the growth was 49.5% (inactive).

As to `COC(=O)[C@]12CC[C@@H](C)[C@H](C)[C@@H]1C1=CC(=O)[C@@H]3[C@@]4(C)C[C@@H](O)[C@H](O)[C@@]5(C)COC(=C45)C[C@@]3(C)[C@]1(C)CC2`, the growth was 41.9% (inactive).

With `O=C1CCC/C=C\C[C@H]2C=CC(=O)/C2=C/C[C@H](C/C=C\CC(F)(F)F)O1`, the growth is -16.6% (active).

`Cc1ccc(-c2nc(C(Cl)Cl)nc3cc(C)nn23)cc1`: the growth is -1.36% (active).

As for `Cc1ccc(NC(=O)c2sc3nc4c(cc3c2N)C(=O)CCC4)cc1C`, the growth is -10.6% (active).

Take `COc1ccc(NC(=S)Nc2ccccn2)cc1`: the growth is 84.9% (inactive).

Turning to `C=COCCCCCCCCCCCCCCCCCC`, the growth was 73.8% (inactive).

Take `COC(=O)C(C(=O)OC)C(Br)C(Br)C(Br)c1ccccc1` (centres undefined): the growth was 20.9% (inactive).

For the compound `COC(=O)c1cc2oc(/C=N/NC(=O)c3cc4oc(-c5cccc(C(F)(F)F)c5)cc4[nH]3)cc2n1Cc1ccccc1`, the growth was 69.9% (inactive).

Take `CC1CCCC(C(=O)O)C1C(=O)O` (centres undefined): the growth is 81.8% (inactive).

Take `CCNCCNc1cc(-c2ccc(Cl)c(Cl)c2)c(C#N)c2nc3ccccc3n12`: the growth was -62.3% (active).

For `CSc1nc(N)c(N=Nc2ccc(S(=O)(=O)Nc3nnc(C)s3)cc2)c(=O)[nH]1`, the growth is 90.4% (inactive).

With `Cc1nc2cc(-n3c(-c4ccc(F)cc4)nc4ccccc4c3=O)ccc2n1Cc1ccccc1`, the growth is 57.7% (inactive).

Take `COc1ccc(-c2cn(-c3ccc(Cl)cc3)c(SCC(=O)c3ccc([N+](=O)[O-])cc3)n2)cc1`: the growth was 84% (inactive).

For the compound `CCS(=O)(=O)N[C@@H]1O[C@H](COC(C)=O)C(OC(C)=O)[C@H](OC(C)=O)C1OC(C)=O` (some centres undefined), the growth was 117% (inactive).

For `CCN1CCN(Cc2ccc(-c3cc4c(N[C@H](C)c5ccccc5)ncnc4[nH]3)cc2)CC1`, the growth was 14.5% (inactive).

As to `N/C(=N/N=C/c1ccccc1)N/N=C\c1ccccc1`, the growth is 44.2% (inactive).

As to `CC(=O)c1c(C)nc2ccccc2c1/C=C/c1cccc(C)c1`, the growth was 28.2% (inactive).

On to `Cc1cccc(NC(=O)CSc2nc3ccccc3[nH]2)c1`, for which the growth is 101% (inactive).

As for `CC(C)c1nc2ccccc2n1CC(=O)N/N=C/c1cccc(O)c1`, the growth is 86.5% (inactive).

In the case of `CC(=O)CC(c1ccccc1)c1c(C)[nH]c2ccccc12` (centres undefined), the growth is 107% (inactive).

For the compound `O=C(COc1cccc(/C=C2\Cc3ccc(Cl)cc3C2=O)c1)Nc1nccs1`, the growth was 62.2% (inactive).

Consider `COc1ccc(C2CC(c3ccc(Nc4nc(Nc5ccc(F)cc5)nc(Nc5ccc(Cl)cc5)n4)cc3)=NN2C(C)=O)cc1` (centres undefined), for which the growth is 206% (inactive).

As for `O=C(/C=C1\C(=O)N(Cc2ccc([N+](=O)[O-])cc2)c2ccccc21)c1ccc(OCCN2CCCC2)cc1`, the growth is 17.5% (inactive).

With `COc1ccc(C2CC(c3ccc4c(c3)OCO4)=Nc3c(N)ncnc3N2)cc1` (centres undefined), the growth was 99.3% (inactive).

For `C/C(=C(\c1ccc(OCCN2CCCCCC2)cc1)c1ccc(OC(=O)Cc2ccccc2)cc1)c1ccc(Cl)cc1`, the growth is -60% (active).
